Test results from publication PMC11624278.

Legend:
Experiment in all cases: cross-link between two proteins; affinity purification or IP with mass spectrometry; cross-linking mass spectrometry
[1] = target: Calreticulin (UniProt P14211)
[2] = target: Integrin alpha-3 (UniProt Q62470)
[3] = target: Integrin alpha-5 (UniProt P11688)

Measured: listed as a hit

UniProt P11688, sequence (P11688 whole entry): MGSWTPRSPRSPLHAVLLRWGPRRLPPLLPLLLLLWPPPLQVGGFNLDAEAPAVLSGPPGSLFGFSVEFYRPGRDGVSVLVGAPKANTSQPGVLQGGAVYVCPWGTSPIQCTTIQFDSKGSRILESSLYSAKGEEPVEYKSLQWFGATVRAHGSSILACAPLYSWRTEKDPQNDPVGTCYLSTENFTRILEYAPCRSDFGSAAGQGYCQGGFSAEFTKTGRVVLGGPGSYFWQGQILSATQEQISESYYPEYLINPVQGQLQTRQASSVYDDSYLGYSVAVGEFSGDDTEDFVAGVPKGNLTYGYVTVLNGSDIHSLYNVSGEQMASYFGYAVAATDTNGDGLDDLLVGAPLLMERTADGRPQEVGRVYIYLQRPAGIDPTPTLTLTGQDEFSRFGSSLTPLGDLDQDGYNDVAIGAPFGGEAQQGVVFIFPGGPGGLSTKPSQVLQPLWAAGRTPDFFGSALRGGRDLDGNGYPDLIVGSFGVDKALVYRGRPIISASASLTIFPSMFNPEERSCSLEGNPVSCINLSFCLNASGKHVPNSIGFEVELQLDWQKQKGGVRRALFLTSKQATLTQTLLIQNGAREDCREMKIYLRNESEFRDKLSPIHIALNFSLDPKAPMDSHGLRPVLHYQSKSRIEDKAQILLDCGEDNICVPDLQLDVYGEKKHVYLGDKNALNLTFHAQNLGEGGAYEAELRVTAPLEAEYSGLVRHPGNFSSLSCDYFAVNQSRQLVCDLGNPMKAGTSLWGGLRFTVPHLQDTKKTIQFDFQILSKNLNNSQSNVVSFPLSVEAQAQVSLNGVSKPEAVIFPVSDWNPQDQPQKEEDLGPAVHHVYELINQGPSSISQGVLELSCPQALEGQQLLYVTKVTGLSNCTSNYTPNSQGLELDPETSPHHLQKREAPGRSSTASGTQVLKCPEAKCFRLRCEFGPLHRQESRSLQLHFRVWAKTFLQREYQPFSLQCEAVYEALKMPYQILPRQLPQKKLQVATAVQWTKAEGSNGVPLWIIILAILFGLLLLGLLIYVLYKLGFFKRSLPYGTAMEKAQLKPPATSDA
UniProt Q62470, sequence (Q62470 whole entry): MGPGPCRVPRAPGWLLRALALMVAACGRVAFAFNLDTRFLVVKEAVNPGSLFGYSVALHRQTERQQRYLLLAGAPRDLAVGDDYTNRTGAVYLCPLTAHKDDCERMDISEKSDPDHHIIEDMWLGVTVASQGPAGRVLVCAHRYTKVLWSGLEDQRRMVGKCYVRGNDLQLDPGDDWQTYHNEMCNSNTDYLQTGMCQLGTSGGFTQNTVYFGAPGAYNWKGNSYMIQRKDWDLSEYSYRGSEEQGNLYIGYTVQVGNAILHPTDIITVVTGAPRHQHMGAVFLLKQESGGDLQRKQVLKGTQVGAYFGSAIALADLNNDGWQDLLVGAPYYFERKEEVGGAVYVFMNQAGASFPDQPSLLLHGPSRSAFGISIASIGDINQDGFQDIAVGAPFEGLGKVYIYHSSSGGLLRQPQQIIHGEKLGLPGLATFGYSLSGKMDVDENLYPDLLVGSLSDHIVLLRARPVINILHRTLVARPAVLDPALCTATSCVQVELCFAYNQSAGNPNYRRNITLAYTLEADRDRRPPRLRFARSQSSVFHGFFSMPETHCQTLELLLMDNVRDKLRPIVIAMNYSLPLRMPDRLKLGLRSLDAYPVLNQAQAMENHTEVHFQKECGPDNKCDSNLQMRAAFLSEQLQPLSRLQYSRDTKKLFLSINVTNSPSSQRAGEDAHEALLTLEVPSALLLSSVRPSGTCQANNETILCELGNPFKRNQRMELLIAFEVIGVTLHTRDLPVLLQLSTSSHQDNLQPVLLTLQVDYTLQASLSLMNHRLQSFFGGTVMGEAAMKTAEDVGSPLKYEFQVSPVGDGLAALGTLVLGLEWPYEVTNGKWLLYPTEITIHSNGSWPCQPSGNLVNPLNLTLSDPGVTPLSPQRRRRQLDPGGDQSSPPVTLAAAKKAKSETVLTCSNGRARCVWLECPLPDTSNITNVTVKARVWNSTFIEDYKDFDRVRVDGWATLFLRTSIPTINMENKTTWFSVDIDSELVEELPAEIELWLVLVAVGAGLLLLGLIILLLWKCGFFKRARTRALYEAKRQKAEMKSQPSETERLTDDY
UniProt P14211, sequence (P14211 whole entry): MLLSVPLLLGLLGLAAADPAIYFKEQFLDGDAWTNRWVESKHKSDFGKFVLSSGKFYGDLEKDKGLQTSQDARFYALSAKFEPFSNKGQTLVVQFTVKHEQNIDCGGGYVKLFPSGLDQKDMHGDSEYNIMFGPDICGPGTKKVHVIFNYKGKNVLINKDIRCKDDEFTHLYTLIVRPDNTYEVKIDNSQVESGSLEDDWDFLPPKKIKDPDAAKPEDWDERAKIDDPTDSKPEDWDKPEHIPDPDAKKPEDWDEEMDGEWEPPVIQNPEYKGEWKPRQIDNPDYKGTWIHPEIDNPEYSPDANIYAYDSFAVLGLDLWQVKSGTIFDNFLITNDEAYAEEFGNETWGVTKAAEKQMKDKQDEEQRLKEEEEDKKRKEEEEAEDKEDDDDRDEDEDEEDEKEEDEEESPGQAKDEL

Integrin beta-1, P09055
yes: all assays above
